Experimental data reported in PubChem BioAssay (Tox21).
“And” between values parts separate entries of the source, which are not always exact repeats. Equal values may be shown once. Inconclusive results are not listed. A structure can be active in one record and inactive in another. The source made the active and inactive calls. Unless noted, calls follow the shape of the dose curve; as a rule, active = well fitted curve in the direction sought with a large enough effect in the repeat runs; inconclusive = weak or mixed curves; inactive = no such curve, though single readings can be large; an effect the other way counts as inactive or inconclusive.

Experiments:
[1] = target: Acetylcholinesterase (Homo sapiens) (UniProt P22303); experiment: Acetylcholinesterase (AChE) small molecule antagonists: enzyme-based qHTS assay (AID 1347397; calls by dose curve; also: nearly all actives have a fitted effect of over 55% in size; also: potency is read from the fitted curve at half-maximal effect); settings: Potency: AChE enzyme activity inhibition
Acetylcholinesterase (Homo sapiens), sequence (P22303 whole entry, looked up): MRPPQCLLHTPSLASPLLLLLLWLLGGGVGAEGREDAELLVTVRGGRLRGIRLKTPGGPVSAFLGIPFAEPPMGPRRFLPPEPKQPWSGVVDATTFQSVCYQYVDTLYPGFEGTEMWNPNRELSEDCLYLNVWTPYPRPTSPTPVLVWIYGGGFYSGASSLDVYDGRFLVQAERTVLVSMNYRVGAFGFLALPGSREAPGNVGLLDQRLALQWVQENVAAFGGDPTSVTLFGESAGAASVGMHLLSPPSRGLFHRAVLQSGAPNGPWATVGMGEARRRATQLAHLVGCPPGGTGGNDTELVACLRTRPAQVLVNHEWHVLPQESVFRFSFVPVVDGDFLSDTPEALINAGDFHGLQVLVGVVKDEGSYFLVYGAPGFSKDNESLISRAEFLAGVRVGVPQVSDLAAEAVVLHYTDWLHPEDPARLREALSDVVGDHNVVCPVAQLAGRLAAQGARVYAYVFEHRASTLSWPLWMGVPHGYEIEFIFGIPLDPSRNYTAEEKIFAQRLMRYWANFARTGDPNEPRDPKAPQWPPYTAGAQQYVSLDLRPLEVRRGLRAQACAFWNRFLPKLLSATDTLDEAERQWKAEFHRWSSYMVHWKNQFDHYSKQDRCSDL
Method in brief: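 Colorimetric DTNB readout of acetylthiocholine hydrolysis, 10 min at room temperature, after 30 min room-temperature exposure of 50 mU/mL recombinant human enzyme to compound; DMSO vehicle control.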

[2] = target: Acetylcholinesterase (Homo sapiens) (UniProt P22303); experiment: Acetylcholinesterase (AChE) small molecule antagonists: fluorescence cell-based qHTS assay (AID 1347398; calls by dose curve; also: nearly all actives have a fitted effect of over 50% in size); settings: Potency: AChE activity
Method in brief: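 Cellular AChE activity read as thiocholine from acetylthiocholine hydrolysis, detected by Thiolite Green fluorescence at 490/520 nm after 40 min at room temperature. Compounds were pre-incubated 30 min at 37 C on adherent SH-SY5Y cells.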

[3] = target: Acetylcholinesterase (Homo sapiens) (UniProt P22303); experiment: Acetylcholinesterase (AChE) small molecule antagonists: enzyme-based qHTS assay with human liver microsomes (AID 1347399; calls by dose curve; also: nearly all actives have a fitted effect of over 60% in size); settings: Potency: qHTS inhibition
Method in brief: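 Recombinant human AChE (50 mU/mL in the enzyme mix) and human liver microsomes (0.25 mg/mL final) were preincubated with compound and NADPH (0.25 mg/mL final) for 30 min at 37 C. Acetylthiocholine/DTNB was then added; thiocholine was read colorimetrically after 10 min at room temperature.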

[4] = target: Cytochrome P450 2D6 (Homo sapiens) (UniProt P10635); experiment: Cytochrome P450 Family 2 Subfamily D Member 6 (CYP2D6) small molecule antagonists: luciferase reporter qHTS assay (AID 1671196); also: nearly all actives have a fitted effect of over 50% in size; also: potency is read from the fitted curve at half-maximal effect; as to activity change, negative = inhibition: series mostly up to about 120 µM
Cytochrome P450 2D6 (Homo sapiens), sequence (P10635 whole entry, looked up): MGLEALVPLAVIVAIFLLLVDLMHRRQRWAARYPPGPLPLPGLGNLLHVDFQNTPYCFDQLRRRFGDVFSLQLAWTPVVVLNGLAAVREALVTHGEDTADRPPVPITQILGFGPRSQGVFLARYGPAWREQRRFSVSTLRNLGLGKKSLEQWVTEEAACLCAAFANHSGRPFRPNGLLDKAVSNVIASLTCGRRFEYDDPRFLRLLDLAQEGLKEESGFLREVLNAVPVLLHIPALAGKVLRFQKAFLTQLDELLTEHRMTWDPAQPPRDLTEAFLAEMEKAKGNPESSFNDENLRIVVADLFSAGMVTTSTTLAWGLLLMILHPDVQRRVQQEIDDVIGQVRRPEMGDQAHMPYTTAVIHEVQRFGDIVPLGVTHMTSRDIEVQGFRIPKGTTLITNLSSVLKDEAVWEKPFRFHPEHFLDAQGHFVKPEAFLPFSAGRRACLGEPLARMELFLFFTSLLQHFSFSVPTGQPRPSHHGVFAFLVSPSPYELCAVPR
Method in brief: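 Test chemicals meet CYP2D6 plus proluciferin substrate (10 min, RT); NADPH regenerating solution then drives turnover for 1 h. Detection reagent halts the reaction; luminescence measured after 20 min.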

[5] = target: Cytochrome P450 2C19 (Homo sapiens) (UniProt P33261); experiment: Cytochrome P450 Family 2 Subfamily C Member 19 (CYP2C19) small molecule antagonists: luciferase reporter qHTS assay (AID 1671197); also: nearly all actives have a fitted effect of over 65% in size; also: potency is read from the fitted curve at half-maximal effect; as to activity change, negative = inhibition: series mostly up to about 120 µM
Cytochrome P450 2C19 (Homo sapiens), sequence (P33261 whole entry, looked up): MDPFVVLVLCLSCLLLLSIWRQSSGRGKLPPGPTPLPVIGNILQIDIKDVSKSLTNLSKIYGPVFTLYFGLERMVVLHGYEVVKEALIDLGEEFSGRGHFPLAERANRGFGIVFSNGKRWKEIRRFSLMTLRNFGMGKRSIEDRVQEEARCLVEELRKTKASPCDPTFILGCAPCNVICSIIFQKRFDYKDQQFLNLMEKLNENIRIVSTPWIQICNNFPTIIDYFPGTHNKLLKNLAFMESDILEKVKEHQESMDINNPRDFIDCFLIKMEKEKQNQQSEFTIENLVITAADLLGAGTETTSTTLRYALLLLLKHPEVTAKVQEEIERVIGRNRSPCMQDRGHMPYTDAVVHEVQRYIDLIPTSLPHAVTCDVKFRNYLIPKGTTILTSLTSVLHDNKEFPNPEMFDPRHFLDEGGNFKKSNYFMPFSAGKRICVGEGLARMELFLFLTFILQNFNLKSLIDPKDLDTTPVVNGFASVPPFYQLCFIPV
Method in brief: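 First, compounds are pinned into enzyme-substrate mix and held 10 min at room temperature. Second, NADPH regeneration solution is added and plates incubate 1 h at 37C. Third, detection reagent is added and luminescence read after 20 min.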

[6] = target: Cytochrome P450 2C9 (Homo sapiens) (UniProt P11712); experiment: Cytochrome P450 Family 2 Subfamily C Member 9 (CYP2C9) small molecule antagonists: luciferase reporter qHTS assay (AID 1671198); also: nearly all actives have a fitted effect of over 50% in size; also: potency is read from the fitted curve at half-maximal effect; as to activity change, negative = inhibition: series mostly up to about 120 µM
Cytochrome P450 2C9 (Homo sapiens), sequence (P11712 whole entry, looked up): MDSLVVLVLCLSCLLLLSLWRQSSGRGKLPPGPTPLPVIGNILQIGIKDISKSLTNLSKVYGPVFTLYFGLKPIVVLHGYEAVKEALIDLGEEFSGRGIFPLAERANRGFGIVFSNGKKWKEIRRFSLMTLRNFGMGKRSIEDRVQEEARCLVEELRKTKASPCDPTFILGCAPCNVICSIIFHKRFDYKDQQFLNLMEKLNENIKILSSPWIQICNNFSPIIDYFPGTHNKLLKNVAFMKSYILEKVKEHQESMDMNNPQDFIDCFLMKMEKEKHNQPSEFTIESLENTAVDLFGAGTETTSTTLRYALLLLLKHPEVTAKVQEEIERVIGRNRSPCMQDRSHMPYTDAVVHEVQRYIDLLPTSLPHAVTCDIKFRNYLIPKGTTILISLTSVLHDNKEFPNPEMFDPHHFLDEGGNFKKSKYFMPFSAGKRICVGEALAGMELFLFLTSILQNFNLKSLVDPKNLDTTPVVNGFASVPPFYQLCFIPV
Method in brief: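 Enzyme-substrate mix preincubated with compound 10 min at room temperature; reaction started with NADPH regeneration solution, 1 h 37C. Luminescent luciferin product read after 20 min detection reagent.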

[7] = target: Voltage-gated inwardly rectifying potassium channel KCNH2 (Homo sapiens) (UniProt Q12809); experiment: Human Ether-a-go-go-Related Gene (hERG) channel small molecule antagonists: fluorescence cell-based qHTS assay (AID 1671200); also: nearly all actives have a fitted effect of over 50% in size; also: potency is read from the fitted curve at half-maximal effect;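 as to activity change, negative = inhibition: hERG-expressing U2OS cells given a thallium stimulus after FluxOR II dye loading; series mostly up to about 77 µM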
Voltage-gated inwardly rectifying potassium channel KCNH2 (Homo sapiens), sequence (Q12809 whole entry, looked up): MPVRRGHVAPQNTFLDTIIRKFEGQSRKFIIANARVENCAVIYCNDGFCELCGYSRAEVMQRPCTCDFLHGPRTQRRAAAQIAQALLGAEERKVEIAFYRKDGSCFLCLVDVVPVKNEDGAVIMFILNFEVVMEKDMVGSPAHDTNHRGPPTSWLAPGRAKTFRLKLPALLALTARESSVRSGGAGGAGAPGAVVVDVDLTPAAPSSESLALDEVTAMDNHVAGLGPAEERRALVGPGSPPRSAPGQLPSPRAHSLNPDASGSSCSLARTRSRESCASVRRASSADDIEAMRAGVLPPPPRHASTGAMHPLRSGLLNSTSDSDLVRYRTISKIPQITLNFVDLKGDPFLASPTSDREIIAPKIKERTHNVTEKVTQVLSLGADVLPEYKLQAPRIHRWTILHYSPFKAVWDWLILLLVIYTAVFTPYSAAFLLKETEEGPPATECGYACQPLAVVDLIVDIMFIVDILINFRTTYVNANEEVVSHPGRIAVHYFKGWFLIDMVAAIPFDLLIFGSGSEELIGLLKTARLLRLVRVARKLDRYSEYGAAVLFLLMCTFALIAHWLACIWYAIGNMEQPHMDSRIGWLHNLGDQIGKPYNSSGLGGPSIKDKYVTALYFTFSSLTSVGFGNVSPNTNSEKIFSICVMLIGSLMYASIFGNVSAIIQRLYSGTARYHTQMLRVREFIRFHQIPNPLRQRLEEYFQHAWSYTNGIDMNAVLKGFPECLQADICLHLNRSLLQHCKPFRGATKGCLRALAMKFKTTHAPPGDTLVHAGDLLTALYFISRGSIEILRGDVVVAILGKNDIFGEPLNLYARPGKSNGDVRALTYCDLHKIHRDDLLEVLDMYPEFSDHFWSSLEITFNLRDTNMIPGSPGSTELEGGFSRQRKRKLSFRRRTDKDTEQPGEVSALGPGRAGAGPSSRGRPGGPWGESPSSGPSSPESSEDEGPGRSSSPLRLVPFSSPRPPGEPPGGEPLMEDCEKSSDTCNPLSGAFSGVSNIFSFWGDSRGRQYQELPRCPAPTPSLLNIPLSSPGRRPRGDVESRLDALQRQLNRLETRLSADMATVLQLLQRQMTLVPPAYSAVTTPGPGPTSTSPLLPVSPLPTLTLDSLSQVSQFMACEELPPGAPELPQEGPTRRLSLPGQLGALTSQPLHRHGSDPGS
Method in brief: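 Kinetic two-minute fluorescence traces, sampled at 1 s, were collected following thallium stimulus of U2OS cells (1000 per well) that had been cultured overnight at 37 C and loaded with FluxOR II.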

[8] = target: Cytochrome P450 3A4 (Homo sapiens) (UniProt P08684); experiment: Cytochrome P450 Family 3 Subfamily A Member 4 (CYP3A4) small molecule antagonists: luciferase reporter qHTS assay (AID 1671201); also: nearly all actives have a fitted effect of over 50% in size; also: potency is read from the fitted curve at half-maximal effect; as to activity change, negative = inhibition: series mostly up to about 120 µM
Cytochrome P450 3A4 (Homo sapiens), sequence (P08684 whole entry, looked up): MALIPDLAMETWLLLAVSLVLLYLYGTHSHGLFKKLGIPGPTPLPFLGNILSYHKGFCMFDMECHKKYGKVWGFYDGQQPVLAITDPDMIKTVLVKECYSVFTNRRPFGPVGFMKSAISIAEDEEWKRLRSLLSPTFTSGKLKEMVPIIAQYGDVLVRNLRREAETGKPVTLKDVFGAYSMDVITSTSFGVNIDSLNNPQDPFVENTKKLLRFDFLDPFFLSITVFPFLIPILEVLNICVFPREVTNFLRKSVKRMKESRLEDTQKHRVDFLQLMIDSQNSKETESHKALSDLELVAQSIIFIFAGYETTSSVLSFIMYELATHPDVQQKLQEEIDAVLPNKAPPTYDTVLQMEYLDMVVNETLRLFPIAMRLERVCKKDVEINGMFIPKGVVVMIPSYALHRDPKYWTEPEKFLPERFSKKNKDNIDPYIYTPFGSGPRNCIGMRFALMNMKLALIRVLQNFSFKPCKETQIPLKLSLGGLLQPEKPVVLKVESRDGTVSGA
Method in brief: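 Proluciferin-to-luciferin conversion by CYP3A4, NADPH-regenerated, 1 h RT; luminescence read as RLU. Ketoconazole as control.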

[9] = target: Cytochrome P450 1A2 (Homo sapiens) (UniProt P05177); experiment: Cytochrome P450 Family 1 Subfamily A Member 2 (CYP1A2) small molecule antagonists: luciferase reporter qHTS assay (AID 1671199); also: nearly all actives have a fitted effect of over 50% in size; also: potency is read from the fitted curve at half-maximal effect; as to activity change, negative = inhibition: series mostly up to about 120 µM
Cytochrome P450 1A2 (Homo sapiens), sequence (P05177 whole entry, looked up): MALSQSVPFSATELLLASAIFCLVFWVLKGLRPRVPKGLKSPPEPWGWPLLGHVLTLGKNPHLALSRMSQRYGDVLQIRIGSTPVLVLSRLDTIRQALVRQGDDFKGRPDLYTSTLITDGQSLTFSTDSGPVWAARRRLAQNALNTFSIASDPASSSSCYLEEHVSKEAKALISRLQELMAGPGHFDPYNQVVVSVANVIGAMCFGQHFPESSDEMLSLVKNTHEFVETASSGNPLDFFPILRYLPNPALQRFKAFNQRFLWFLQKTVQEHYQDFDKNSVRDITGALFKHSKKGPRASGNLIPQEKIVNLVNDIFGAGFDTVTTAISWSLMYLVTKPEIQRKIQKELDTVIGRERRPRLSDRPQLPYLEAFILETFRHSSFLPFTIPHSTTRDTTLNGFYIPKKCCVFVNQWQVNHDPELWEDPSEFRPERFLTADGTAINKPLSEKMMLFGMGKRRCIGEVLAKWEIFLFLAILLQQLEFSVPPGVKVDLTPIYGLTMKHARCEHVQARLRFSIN
Method in brief: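 Steps: enzyme-substrate mix dispensed; test compounds and furafylline control pinned in; 10 min room temperature; NADPH regeneration solution added, 1 h; reaction stopped with luciferin detection reagent; luminescence read after 20 min.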
% is scaled to controls: 0 for no effect and ±100 for the full control effect.

O=C(NC(=O)c1c(F)cccc1F)Nc1cc(Cl)c(OC(F)(F)C(F)F)c(Cl)c1
active: Potency [5] 79.6 µM | Potency [6] 39.9 µM
inactive: Potency [1] | Potency [2] | Potency [3] | Potency [4] | Potency [7] | Potency [8]

O=C(Nc1ccc2[nH]ccc2c1)c1cc2cc(F)ccc2n1Cc1cccc(F)c1
active: Potency [4] 15.9 µM | Potency [5] 6.33 µM | Potency [6] 3.56 µM | Potency [8] 2.52 µM
inactive: Potency [1] | Potency [2] | Potency [3] | Potency [7]

CCN
inactive: Potency [1] | Potency [2] | Potency [3] | Potency [4] | Potency [5] | Potency [6] | Potency [7] | Potency [8]

C=COCCCl
inactive: Potency [1] | Potency [2] | Potency [3] | Potency [4] | Potency [5] | Potency [6] | Potency [9] | Potency [7] | Potency [8]

CC(C)(c1ccc(O)c(-c2ccccc2)c1)c1ccc(O)c(-c2ccccc2)c1
active: Potency [1] 17.8 µM | Potency [4] 63.3 µM | Potency [5] 17.8 µM | Potency [6] 3.17 µM | Potency [9] 35.6 µM | Potency [8] 5.03 µM
inactive: Potency [2] | Potency [3] | Potency [7]

CN(CCCC(=O)c1cccnc1)N=O
inactive: Potency [1] | Potency [2] | Potency [3] | Potency [4] | Potency [5] | Potency [6] | Potency [7]
active: Potency [8] 17.8 µM

Cc1cc(C(F)(C(F)(F)F)C(F)(F)F)ccc1NC(=O)c1cccc(I)c1C(=O)NC(C)(C)CS(C)(=O)=O
active: Potency [4] 4.51 µM | Potency [6] 20.1 µM | Potency [8] 2.01 µM
inactive: Potency [1] | Potency [2] | Potency [3] | Potency [5] | Potency [9] | Potency [7]

Clc1ccc(C(c2ccc(Cl)cc2)C(Cl)(Cl)Cl)cc1
inactive: Potency [1] | Potency [2] | Potency [3] | Potency [4] | Potency [8]
active: Potency [5] 20.2 nM and 17.8 nM and 69.2 nM | Potency [6] 2.26 µM and 10 µM and 3.89 µM | Potency [9] 12.6 µM and 13.8 µM | Potency [7] 13.8 µM

CC1(C)[C@H](C(=O)O[C@H](C#N)c2cccc(Oc3ccccc3)c2)[C@@H]1/C=C(\Cl)C(F)(F)F
active: Potency [5] 5.86 µM and 7.1 µM | Potency [6] 8.28 µM and 7.96 µM
inactive: Potency [1] | Potency [2] | Potency [3] | Potency [4] | Potency [7] | Potency [8]

O=c1c(C2CC(c3ccc(-c4ccc(Br)cc4)cc3)Cc3ccccc32)c(O)sc2ccccc12 (configuration not stated)
inactive: Potency [1] | Potency [2] | Potency [3] | Potency [4] | Potency [9] | Potency [7] | Potency [8]
active: Potency [6] 5.49 µM

ClC1=C(Cl)[C@]2(Cl)[C@H]3[C@H]([C@H]4C=C[C@H]3C4)[C@@]1(Cl)C2(Cl)Cl
inactive: Potency [1] | Potency [2] | Potency [3] | Potency [4] | Potency [9]
active: Potency [5] 15.9 µM | Potency [8] 1 µM

C[C@]12CC[C@H]3[C@@H](CCC4=CC(=O)CC[C@@]43C)[C@@H]1CC[C@@H]2O
inactive: Potency [1] | Potency [2] | Potency [3] | Potency [4] | Potency [5] | Potency [8]

CC(c1ccc(O)cc1)c1ccc(O)cc1
51.5 µM (active) and inactive: Potency [7]
active: Potency [6] 59.3 µM and 35.6 µM | Potency [8] 42 µM
inactive: Potency [1] | Potency [2] | Potency [3]
37.4 µM (active) and inactive: Potency [9]
33.4 µM (active) and inactive: Potency [4]

CCCCCCCCCCCCCCC(Br)C(=O)O (configuration not stated)
inactive: Potency [1] | Potency [2] | Potency [3] | Potency [4] | Potency [5] | Potency [7] | Potency [8]

COc1ccc(/C(=C/C(=O)N2CCOCC2)c2ccc(Cl)cc2)cc1OC
inactive: Potency [1] | Potency [2] | Potency [3] | Potency [4] | Potency [9]
active: Potency [6] 31.7 µM | Potency [7] 12.3 µM | Potency [8] 3.17 µM

O=C(O)COc1nc(Cl)c(Cl)cc1Cl
active: Potency [4] 6.48 µM | Potency [6] 51.5 µM
inactive: Potency [1] | Potency [2] | Potency [3] | Potency [7]

Brc1c(Br)c(Br)c(Oc2c(Br)c(Br)c(Br)c(Br)c2Br)c(Br)c1Br
inactive: activity change, negative = inhibition [1] -1.63% [at 23.6 µM] | activity change, negative = inhibition [2] 6.2% [at 23.8 µM] | activity change, negative = inhibition [3] -0.487% [at 23.6 µM] | activity change, negative = inhibition [4] 0.431% [at 23.6 µM] | activity change, negative = inhibition [6] -7.81% [at 23.6 µM] | activity change, negative = inhibition [9] -11% [at 23.6 µM] | activity change, negative = inhibition [7] -0.0422% [at 15.8 µM] | activity change, negative = inhibition [8] 2.2% [at 23.6 µM]

O=c1ssc(Cl)c1Cl
active: Potency [4] 63.3 µM | Potency [6] 39.9 µM | Potency [9] 35.6 µM | Potency [7] 49 µM | Potency [8] 63.3 µM
inactive: Potency [1] | Potency [2] | Potency [3]

COC12CC[C@@]3(C[C@@H]1C(C)(O)C(C)(C)C)[C@H]1Cc4ccc(O)c5c4[C@@]3(CCN1CC1CC1)[C@H]2O5 (some centres not stated)
active: Potency [4] 2.23 µM
inactive: Potency [1] | Potency [2] | Potency [3] | Potency [9]

N#CCCO
inactive: Potency [1] | Potency [2] | Potency [3] | Potency [4] | Potency [6] | Potency [9] | Potency [7] | Potency [8]

Clc1ccc(Oc2ccccc2)cc1
inactive: Potency [1] | Potency [2] | Potency [3] | Potency [4] | Potency [6] | Potency [8]

CCC[CH2][Sn]([CH2]CCC)([CH2]CCC)[O]C(=O)c1ccccc1
inactive: Potency [1] | Potency [2] | Potency [3]
active: Potency [4] 1.12 µM | Potency [6] 12.6 µM | Potency [7] 4.9 µM | Potency [8] 35.6 µM

Cc1ccc(C(=O)Cl)cc1
inactive: Potency [1] | Potency [2] | Potency [3] | Potency [4] | Potency [6] | Potency [9] | Potency [7]

CC(C)OC(=S)S
inactive: Potency [1] | Potency [2] | Potency [3] | Potency [4] | Potency [7] | Potency [8]
active: Potency [6] 31.7 µM
